Test results reported in PMC11006913.

Legend:
Assay in all cases: PBM; 200 nM protein, PBS
Conditions in all cases: dsDNA, one strand shown
HESX1 [1] = biological target: HESX1 (Homo sapiens, UniProt Q9UBX0 95-180, R165K)
HOXB4 [2] = biological target: HOXB4 (Homo sapiens, UniProt P17483 148-234)
HESX1 [3] = biological target: HESX1 (Homo sapiens, UniProt Q9UBX0 95-180)
HOXB4 [4] = biological target: HOXB4 (Homo sapiens, UniProt P17483 148-234, V174I)
ALX1 [5] = biological target: ALX1 (Homo sapiens, UniProt Q15699 118-204, L144V)
Sequence of ALX1 (Homo sapiens, UniProt Q15699 118-204, L144V) (Q15699 118-204 L144V): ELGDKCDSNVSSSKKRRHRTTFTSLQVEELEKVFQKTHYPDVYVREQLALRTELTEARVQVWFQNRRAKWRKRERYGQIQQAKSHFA

ALX1 [6] = biological target: ALX1 (Homo sapiens, UniProt Q15699 118-204, L144R)
Sequence of ALX1 (Homo sapiens, UniProt Q15699 118-204, L144R) (Q15699 118-204 L144R): as the sequence (Q15699 118-204 L144V) above, with V27R counted along it

HESX1 [7] = biological target: HESX1 (Homo sapiens, UniProt Q9UBX0 95-180, R109Q)
Sequence of HESX1 (Homo sapiens, UniProt Q9UBX0 95-180, R109Q) (Q9UBX0 95-180 R109Q): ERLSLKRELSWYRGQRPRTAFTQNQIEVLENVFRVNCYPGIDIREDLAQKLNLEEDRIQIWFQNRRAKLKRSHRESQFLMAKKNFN

HESX1 [8] = biological target: HESX1 (Homo sapiens, UniProt Q9UBX0 95-180, P111T)
Sequence of HESX1 (Homo sapiens, UniProt Q9UBX0 95-180, P111T) (Q9UBX0 95-180 P111T): as the sequence (Q9UBX0 95-180 R109Q) above, with Q15R, P17T counted along it

HESX1 [9] = biological target: HESX1 (Homo sapiens, UniProt Q9UBX0 95-180, F115L)
Sequence of HESX1 (Homo sapiens, UniProt Q9UBX0 95-180, F115L) (Q9UBX0 95-180 F115L): as the sequence (Q9UBX0 95-180 R109Q) above, with Q15R, F21L counted along it

ALX1 [10] = biological target: ALX1 (Homo sapiens, UniProt Q15699 118-204)
Sequence of ALX1 (Homo sapiens, UniProt Q15699 118-204) (Q15699 118-204): as the sequence (Q15699 118-204 L144V) above, with V27L counted along it

SHOX [11] = biological target: SHOX (Homo sapiens, UniProt O15266 103-189)
Sequence of SHOX (Homo sapiens, UniProt O15266 103-189) (O15266 103-189): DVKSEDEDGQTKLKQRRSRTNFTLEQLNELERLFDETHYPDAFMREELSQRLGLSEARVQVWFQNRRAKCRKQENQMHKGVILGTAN

ALX3 [12] = biological target: ALX3 (Homo sapiens, UniProt O95076 139-225, N203Q)
Sequence of ALX3 (Homo sapiens, UniProt O95076 139-225, N203Q) (O95076 139-225 N203Q): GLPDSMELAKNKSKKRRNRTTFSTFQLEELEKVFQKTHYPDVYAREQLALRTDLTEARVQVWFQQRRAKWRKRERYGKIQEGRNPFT

SHOX [13] = biological target: SHOX (Homo sapiens, UniProt O15266 103-189, R173C)
Sequence of SHOX (Homo sapiens, UniProt O15266 103-189, R173C) (O15266 103-189 R173C): as the sequence (O15266 103-189) above, with R71C counted along it

ALX3 [14] = biological target: ALX3 (Homo sapiens, UniProt O95076 139-225)
Sequence of ALX3 (Homo sapiens, UniProt O95076 139-225) (O95076 139-225): as the sequence (O95076 139-225 N203Q) above, with Q65N counted along it

PROP1 [15] = biological target: PROP1 (Homo sapiens, UniProt O75360 56-141)
Sequence of PROP1 (Homo sapiens, UniProt O75360 56-141) (O75360 56-141): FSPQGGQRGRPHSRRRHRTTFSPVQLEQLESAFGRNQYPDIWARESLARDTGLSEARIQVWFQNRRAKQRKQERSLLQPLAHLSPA

PROP1 [16] = biological target: PROP1 (Homo sapiens, UniProt O75360 56-141, R99H)
Sequence of PROP1 (Homo sapiens, UniProt O75360 56-141, R99H) (O75360 56-141 R99H): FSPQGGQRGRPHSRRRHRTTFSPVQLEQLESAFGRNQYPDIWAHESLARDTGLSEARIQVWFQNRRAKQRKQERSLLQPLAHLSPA

ALX3 [17] = biological target: ALX3 (Homo sapiens, UniProt O95076 139-225, L168Q)
Sequence of ALX3 (Homo sapiens, UniProt O95076 139-225, L168Q) (O95076 139-225 L168Q): as the sequence (O95076 139-225 N203Q) above, with L30Q, Q65N counted along it

ALX3 [18] = biological target: ALX3 (Homo sapiens, UniProt O95076 139-225, L168V)
Sequence of ALX3 (Homo sapiens, UniProt O95076 139-225, L168V) (O95076 139-225 L168V): as the sequence (O95076 139-225 N203Q) above, with L30V, Q65N counted along it

PROP1 [19] = biological target: PROP1 (Homo sapiens, UniProt O75360 56-141, F88S)
Sequence of PROP1 (Homo sapiens, UniProt O75360 56-141, F88S) (O75360 56-141 F88S): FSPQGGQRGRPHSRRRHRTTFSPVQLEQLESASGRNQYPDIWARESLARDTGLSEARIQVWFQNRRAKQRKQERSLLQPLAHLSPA

ALX3 [20] = biological target: ALX3 (Homo sapiens, UniProt O95076 139-225, N203S)
Sequence of ALX3 (Homo sapiens, UniProt O95076 139-225, N203S) (O95076 139-225 N203S): as the sequence (O95076 139-225 N203Q) above, with Q65S counted along it

Sequence of HESX1 (Homo sapiens, UniProt Q9UBX0 95-180) (Q9UBX0 95-180): as the sequence (Q9UBX0 95-180 R109Q) above, with Q15R counted along it
Sequence of HOXB4 (Homo sapiens, UniProt P17483 148-234) (P17483 148-234): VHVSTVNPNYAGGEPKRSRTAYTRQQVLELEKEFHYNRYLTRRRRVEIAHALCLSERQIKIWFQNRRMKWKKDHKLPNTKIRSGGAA
Sequence of HOXB4 (Homo sapiens, UniProt P17483 148-234, V174I) (P17483 148-234 V174I): as the sequence (P17483 148-234) above, with V27I counted along it
Sequence of HESX1 (Homo sapiens, UniProt Q9UBX0 95-180, R165K) (Q9UBX0 95-180 R165K): as the sequence (Q9UBX0 95-180 R109Q) above, with Q15R, R71K counted along it

Sequence	binding signal (HESX1 [1])	binding signal (HOXB4 [2])	binding signal (HESX1 [3])	binding signal (HOXB4 [4])	binding signal (ALX1 [5])	binding signal (ALX1 [6])	binding signal (HESX1 [7])	binding signal (HESX1 [8])	binding signal (HESX1 [9])	binding signal (ALX1 [10])	binding signal (SHOX [11])	binding signal (ALX3 [12])	binding signal (SHOX [13])	binding signal (ALX3 [14])	binding signal (PROP1 [15])	binding signal (PROP1 [16])	binding signal (ALX3 [17])	binding signal (ALX3 [18])	binding signal (PROP1 [19])	binding signal (ALX3 [20])
GGCAGGCC	6.38 upbm affinity estimate (log intensity, higher = more binding, comparable within an allelic series)	7.41 upbm affinity estimate (log intensity, higher = more binding, comparable within an allelic series)	6.43 upbm affinity estimate (log intensity, higher = more binding, comparable within an allelic series)	7.33 upbm affinity estimate (log intensity, higher = more binding, comparable within an allelic series)	6.33 upbm affinity estimate (log intensity, higher = more binding, comparable within an allelic series)	6.11 upbm affinity estimate (log intensity, higher = more binding, comparable within an allelic series)	6.29 upbm affinity estimate (log intensity, higher = more binding, comparable within an allelic series)	6.43 upbm affinity estimate (log intensity, higher = more binding, comparable within an allelic series)	6.33 upbm affinity estimate (log intensity, higher = more binding, comparable within an allelic series)	6.33 upbm affinity estimate (log intensity, higher = more binding, comparable within an allelic series)										
CAATTAAG	13 upbm affinity estimate (log intensity, higher = more binding, comparable within an allelic series)	13 upbm affinity estimate (log intensity, higher = more binding, comparable within an allelic series)	12.9 upbm affinity estimate (log intensity, higher = more binding, comparable within an allelic series)	13.7 upbm affinity estimate (log intensity, higher = more binding, comparable within an allelic series)	11.7 upbm affinity estimate (log intensity, higher = more binding, comparable within an allelic series)	11.4 upbm affinity estimate (log intensity, higher = more binding, comparable within an allelic series)	9.81 upbm affinity estimate (log intensity, higher = more binding, comparable within an allelic series)	11.7 upbm affinity estimate (log intensity, higher = more binding, comparable within an allelic series)	7.88 upbm affinity estimate (log intensity, higher = more binding, comparable within an allelic series)	12.3 upbm affinity estimate (log intensity, higher = more binding, comparable within an allelic series)	12.3 upbm affinity estimate (log intensity, higher = more binding, comparable within an allelic series)	8.48 upbm affinity estimate (log intensity, higher = more binding, comparable within an allelic series)	10.1 upbm affinity estimate (log intensity, higher = more binding, comparable within an allelic series)	12.5 upbm affinity estimate (log intensity, higher = more binding, comparable within an allelic series)	11.6 upbm affinity estimate (log intensity, higher = more binding, comparable within an allelic series)	11.8 upbm affinity estimate (log intensity, higher = more binding, comparable within an allelic series)	10.7 upbm affinity estimate (log intensity, higher = more binding, comparable within an allelic series)	10.2 upbm affinity estimate (log intensity, higher = more binding, comparable within an allelic series)	7.75 upbm affinity estimate (log intensity, higher = more binding, comparable within an allelic series)	8.56 upbm affinity estimate (log intensity, higher = more binding, comparable within an allelic series)
CAATTATG	12.7 upbm affinity estimate (log intensity, higher = more binding, comparable within an allelic series)	13 upbm affinity estimate (log intensity, higher = more binding, comparable within an allelic series)	12.9 upbm affinity estimate (log intensity, higher = more binding, comparable within an allelic series)	13.6 upbm affinity estimate (log intensity, higher = more binding, comparable within an allelic series)	11.7 upbm affinity estimate (log intensity, higher = more binding, comparable within an allelic series)	11.4 upbm affinity estimate (log intensity, higher = more binding, comparable within an allelic series)	9.11 upbm affinity estimate (log intensity, higher = more binding, comparable within an allelic series)	11.2 upbm affinity estimate (log intensity, higher = more binding, comparable within an allelic series)	7.82 upbm affinity estimate (log intensity, higher = more binding, comparable within an allelic series)	12.3 upbm affinity estimate (log intensity, higher = more binding, comparable within an allelic series)	12.1 upbm affinity estimate (log intensity, higher = more binding, comparable within an allelic series)	8.45 upbm affinity estimate (log intensity, higher = more binding, comparable within an allelic series)	9.62 upbm affinity estimate (log intensity, higher = more binding, comparable within an allelic series)	12.4 upbm affinity estimate (log intensity, higher = more binding, comparable within an allelic series)	11.5 upbm affinity estimate (log intensity, higher = more binding, comparable within an allelic series)	11.5 upbm affinity estimate (log intensity, higher = more binding, comparable within an allelic series)	10.5 upbm affinity estimate (log intensity, higher = more binding, comparable within an allelic series)	9.96 upbm affinity estimate (log intensity, higher = more binding, comparable within an allelic series)	7.66 upbm affinity estimate (log intensity, higher = more binding, comparable within an allelic series)	8.59 upbm affinity estimate (log intensity, higher = more binding, comparable within an allelic series)
ACCAATTA	13.7 upbm affinity estimate (log intensity, higher = more binding, comparable within an allelic series)		13.6 upbm affinity estimate (log intensity, higher = more binding, comparable within an allelic series)	13.6 upbm affinity estimate (log intensity, higher = more binding, comparable within an allelic series)	12.1 upbm affinity estimate (log intensity, higher = more binding, comparable within an allelic series)	11.7 upbm affinity estimate (log intensity, higher = more binding, comparable within an allelic series)	10.8 upbm affinity estimate (log intensity, higher = more binding, comparable within an allelic series)	12.3 upbm affinity estimate (log intensity, higher = more binding, comparable within an allelic series)	8.41 upbm affinity estimate (log intensity, higher = more binding, comparable within an allelic series)	12.7 upbm affinity estimate (log intensity, higher = more binding, comparable within an allelic series)	12.7 upbm affinity estimate (log intensity, higher = more binding, comparable within an allelic series)	8.43 upbm affinity estimate (log intensity, higher = more binding, comparable within an allelic series)	10.4 upbm affinity estimate (log intensity, higher = more binding, comparable within an allelic series)	12.8 upbm affinity estimate (log intensity, higher = more binding, comparable within an allelic series)	12 upbm affinity estimate (log intensity, higher = more binding, comparable within an allelic series)	12.3 upbm affinity estimate (log intensity, higher = more binding, comparable within an allelic series)	11.1 upbm affinity estimate (log intensity, higher = more binding, comparable within an allelic series)	10.7 upbm affinity estimate (log intensity, higher = more binding, comparable within an allelic series)	7.81 upbm affinity estimate (log intensity, higher = more binding, comparable within an allelic series)	8.62 upbm affinity estimate (log intensity, higher = more binding, comparable within an allelic series)
